{"source": "PubChem BioAssay (NCI)", "note": "About 83,000 compounds went through this panel and 20% of them were active in at least one assay; those are over-represented in the sample as a whole.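 The endpoint reported here, percent growth, reads 100 for growth as untreated, 0 for no net growth and -100 for all cells dead.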 Unmarked numbers belong to inactive results. Activity calls are given as the source filed them. Rule for the calls: active = growth percent below 10; inactive = the rest.", "data": [{"tested_on": "MDA-MB-468 breast", "experiment": "NCI-60 one-dose screen, 48 h (100 = growth as untreated, 0 = no growth, -100 = all killed)", "conditions": "10 µM unless noted", "values": [{"molecule": "NS(=O)(=O)c1ccc(Nc2nc(N/N=C/c3ccc(F)cc3)nc(Nc3ccccc3)n2)cc1", "growth": "54.1%"}, {"molecule": "O=C(O)C(c1ccccc1)C(O)c1ccccc1", "note": "(stereo not given)", "growth": "101%"}, {"molecule": "COc1cccc(C2=NN3C(C2)c2cc(Br)cc(OC)c2OC32CCN(Cc3ccccc3)CC2)c1", "note": "(stereo not given)", "growth": "96.4%"}, {"molecule": "O=C1CNc2cc(Cl)ccc2N1", "growth": "117%"}, {"molecule": "CCN1CCN(C(=O)[C@]23CCC(C)(C)C[C@H]2C2=CC[C@@H]4[C@@]5(C)Cc6c([nH]c7ccccc67)C(C)(C)[C@@H]5CC[C@@]4(C)[C@]2(C)CC3)CC1", "growth": "84.7%"}, {"molecule": "CC/C(=N\\N=C(/CC)c1ccc(Br)cc1)c1ccc(Br)cc1", "growth": "110%"}, {"molecule": "COc1cc2nc(Cc3ccc(C)cc3)[nH]c(=O)c2cc1OC", "growth": "98.8%"}, {"molecule": "C[n+]1cc2cc(C(N)=O)[nH]c3c(=N)c(Cl)c(N)c1c23", "growth": "53.3%"}, {"molecule": "COc1cc(C(=O)NN=C2c3ccccc3-c3ccccc32)cc(OC)c1OC", "growth": "-3.4% (active)"}, {"molecule": "C=C(C)[C@@H]1CC[C@]2(CO)CC[C@]3(C)[C@H](CC[C@@H]4[C@@]5(C)CC[C@H](NCO)C(C)(C)[C@@H]5CC[C@]43C)[C@@H]12", "growth": "-74.8% (active)"}, {"molecule": "COc1ccc(C(=O)CSc2nc(-c3cc(OC)ccc3OC)cc(-c3ccc(Cl)cc3)c2C#N)cc1", "growth": "25.8%"}, {"molecule": "COc1ccc2c(c1)C(=O)/C(=C/c1ccc(O)cc1)O2", "growth": "-28.5% (active)"}, {"molecule": "COc1cc(C(C)=C(c2ccc(OCCN(C)C)cc2)c2ccc(OCCN(C)C)cc2)ccc1F", "growth": "93.3%"}, {"molecule": "COc1ccc2[nH]c(=O)c(/C=C/C(=O)c3ccc(Nc4nccc(-c5ccc6ccccc6c5)n4)cc3)cc2c1", "growth": "103%"}, {"molecule": "CC(=O)Nc1nccs1", "growth": "107%"}, {"molecule": "CCOC(=O)N1C2CCC(C2)N1C(=O)OCC", "growth": "105%"}, {"molecule": "CC(=O)CC(c1ccccc1)c1c(C)[nH]c2ccccc12", "note": "(stereo not given)", "growth": "106%"}, {"molecule": "CC1=C(C)C(=O)C(Nc2cccc(C(=O)OC(C)(C)C)c2)=C(Cl)C1=O", "growth": "-23.6% (active)"}, {"molecule": "CC(C)CCc1nc2ccc(NCc3ccc(OCCN4CCC(C)CC4)cc3)cc2[nH]1", "growth": "65.6%"}, {"molecule": "CCn1cc(-c2ccnc(NCCNS(=O)(=O)c3ccc(Br)cc3)c2)c(-c2cccc(OC)c2)n1", "growth": "60.6%"}, {"molecule": "ClC1(Cl)C2CCCCCCC21", "note": "(stereo not given)", "growth": "118%"}, {"molecule": "OB(O)c1ccsc1-c1nc2ccc3[nH]ncc3c2c2c1CCCC2", "growth": "8.64% (active)"}, {"molecule": "CCC(C)[C@H](NC(=O)NC(=O)NC(=O)CI)C(=O)OC", "note": "(stereo not given in full)", "growth": "86.4%"}, {"molecule": "Cc1ccc2c(c1)c(-c1nc(-c3c[nH]c4ncccc34)cs1)cn2C", "growth": "-2.68% (active)"}, {"molecule": "CCOC(=O)CC(C#N)(CC(=O)OCC)C(=O)OCC", "growth": "96.9%"}, {"molecule": "O=c1c2cccc(Cl)c2sc2c(NCCCNCCO)nc3ccccc3c12", "growth": "-19.5% (active)"}, {"molecule": "COc1ccc(C2=CN3CC=CCC3CC2=O)cc1", "note": "(stereo not given)", "growth": "107%"}, {"molecule": "COc1cc(Nc2ncccc2C(=O)NCc2cn(Cc3cccc(Oc4ccccc4)c3)nn2)cc(OC)c1", "growth": "18.6%"}, {"molecule": "CC(=O)Nc1nc2c(c(N)c1C#N)C(c1cccc(Cl)c1)C1=C(CCCC1=O)N2c1sc2c(c1C#N)CCCC2", "note": "(stereo not given)", "growth": "47.7%"}, {"molecule": "CC(C)(C)[Si](C)(C)OCC1OC(n2cnc3c(N)ncnc32)CC1OS(C)(=O)=O", "note": "(stereo not given)", "growth": "99.7%"}, {"molecule": "CC(C)[C@@]12C[C@@H](OC(=O)COC(=O)c3ccccc3)[C@@](C)(O1)[C@@H]1CC[C@@H](C)[C@H]1[C@@H]2OC(=O)/C=C/c1ccccc1", "growth": "85.4%"}, {"molecule": "CC/C=C\\C[C@H](O)C/C=C1/C(=O)C=C[C@@H]1C/C=C\\CCCC(=O)OC", "growth": "3% (active)"}, {"molecule": "Cc1ccc(-c2cc(-c3ccc(C)cc3)nc(N3CCN(CCNc4ccnc5cc(Cl)ccc45)CC3)n2)cc1", "growth": "36.4%"}, {"molecule": "CC(O)CN1CCCCC1", "note": "(stereo not given)", "growth": "104%"}, {"molecule": "O=C1Nc2ccccc2/C1=C\\c1ccccc1O", "growth": "67.4%"}, {"molecule": "CC1OC(n2c3ccccc3c3c4c(c5c6ccccc6[nH]c5c32)C(=O)N(CCN[C@H]2CCC[C@@H]2N)C4=O)CC(O)C1O", "note": "(stereo not given in full)", "growth": "-20% (active)"}, {"molecule": "COC(=O)c1ccccc1C(=O)c1c(C)cc(C)cc1C", "growth": "103%"}, {"molecule": "COc1ccc(O)c(N=Nc2nccs2)c1", "growth": "17.5%"}, {"molecule": "COc1cccc(/C=C2\\SC(=Nc3ccc(NC(C)=O)cc3)NC2=O)c1OC", "growth": "109%"}, {"molecule": "CCOC(=O)c1[nH]c2cc(Cl)ccc2c1[C@@H](C(=O)NC(C)(C)C)N(CC)C(=O)CCCCC#Cc1cccc2c1CN(C1CCC(=O)NC1=O)C2=O", "note": "(stereo not given in full)", "growth": "-14.3% (active)"}]}]}
